Reference: the antibiotic and cytotoxicity screens of Wong et al. (2023)
About 500 (1.3%) of roughly 39,000 compounds were called active. The sample holds actives, similar compounds and a random draw of the others, so the mix is not that of the screen.

System: S. aureus RN4220
Experiment: growth inhibition call (relative growth <= 0.2)
Conditions: 50 µM

| Compound | growth inhibition call |
| --- | --- |
| O=C(C[C@@H]1CC[C@@H]2[C@H](COC[C@@H](O)CN2C(=O)Nc2ccc(Cl)c(Cl)c2)O1)NCc1ccncc1 | active |
| Cc1ccc(S(=O)(=O)N(C)C[C@@H]2Oc3ccc(NC(=O)CCN4CCOCC4)cc3CC(=O)N([C@@H](C)CO)C[C@@H]2C)cc1 | inactive |
| COc1ccc([Si](C)(C)[C@H]2[C@H](CC(=O)N3CCC[C@H]3CO)O[C@@]3(C(=O)N(Cc4ccc(N5CCCCC5=O)cc4)c4ccccc43)[C@@H]2C)cc1 | inactive |
| OC[C@@H]1CCCCN1 | inactive |
| OCc1cn(-c2ccccc2)nn1 | inactive |
| COc1cccc(NC(=O)C[C@@H]2CC[C@@H]3[C@H](COc4ccc(NC(=O)C5CCOCC5)cc4C(=O)N3C)O2)c1 | inactive |
| Cc1ccc2nc([C@H](N)C(C)C)[nH]c2c1 | inactive |
| O=C(C[C@@H]1CC[C@H]2[C@@H](COC[C@H](O)CN2C(=O)Nc2cccc(F)c2)O1)NCCCN1CCOCC1 | inactive |
| C[C@H]1CN([C@@H](C)CO)C(=O)Cc2cc(NS(=O)(=O)c3cn(C)cn3)ccc2O[C@H]1CN(C)S(=O)(=O)c1cn(C)cn1 | inactive |
| Cc1noc(C)c1S(=O)(=O)Nc1ccc2c(c1)C(=O)N([C@@H](C)CO)C[C@@H](C)[C@@H](CN(C)S(C)(=O)=O)OCCCC[C@@H](C)O2 | inactive |
| C[C@@H]1CN([C@@H](C)CO)C(=O)Cc2cc(NC(=O)Cn3cnnn3)ccc2O[C@H]1CN(C)S(=O)(=O)c1cccs1 | inactive |
| C[C@H]1CN([C@@H](C)CO)C(=O)c2cccc(NC(=O)Nc3ccc(C(F)(F)F)cc3)c2O[C@@H]1CN(C)C(=O)NC1CCCCC1 | inactive |
| CO[C@@H]1CN(C)C(=O)c2ccc(NC(=O)Nc3ccccc3F)cc2OC[C@@H](C)N(Cc2ccccc2C(=O)O)C[C@H]1C | inactive |
| C[C@H](CO)N1C[C@H](C)[C@H](CN(C)S(=O)(=O)c2cn(C)cn2)Oc2ccc(NC(=O)NC3CCCCC3)cc2C1=O | inactive |
| Cc1cc(C(=O)Nc2cccc3c2O[C@H](CN(C)C(=O)Nc2ccccc2)[C@@H](C)CN([C@H](C)CO)C3=O)n(C)n1 | inactive |
| CC(C)[C@@H](O)C[C@@H](C)O[C@@H]1O[C@H](CO[C@@H]2OC[C@](O)(CO)[C@H]2O)[C@@H](O)[C@H](O)[C@H]1O | inactive |
| O=C(NO)c1cn(-c2cccc(C(=O)N3CCC4(CC3)C(=O)NCN4c3ccccc3)c2)nn1 | active |
| COc1ncc(-c2ccc3c(Nc4cc(Oc5cc(F)cc(F)c5)cc(C(=O)O)c4)c(S(=O)(=O)NC4CC4)cnc3c2)c(OC)n1 | active |

| Compound | growth inhibition call |
| --- | --- |
| Cc1noc(C)c1NC(=O)Nc1ccc2c(c1)C(=O)N([C@H](C)CO)C[C@@H](C)[C@H](CN(C)Cc1ccc3c(c1)OCO3)OCCCC[C@@H](C)O2 | inactive |
| C[C@@H]1CN([C@H](C)CO)C(=O)Cc2cc(NC(=O)CCN3CCOCC3)ccc2O[C@@H]1CN(C)S(=O)(=O)c1ccc(F)cc1 | inactive |
| Cc1cncc2cccc(S(=O)(=O)N[C@H]3CN[C@@H](COC(=O)NCCOCCOCCN)C3)c12 | inactive |
| COc1ccc(NC(=O)N(C)C[C@@H]2OCCCC[C@H](C)Oc3ccc(NC(=O)Nc4ccc5c(c4)OCO5)cc3C(=O)N([C@@H](C)CO)C[C@@H]2C)cc1 | inactive |
| CC(=O)Oc1cc2c(c(C)c1OC(C)=O)CC=C1[C@@]2(C)CC[C@@]2(C)[C@H]3C[C@](C)(C(=O)O)CC[C@]3(C)CC[C@]12C | active |
| O=C(C[C@H]1C[C@@H]2c3cc(NC(=O)NC4CCCC4)ccc3O[C@@H]2[C@H](CO)O1)NCCN1CCCCC1 | inactive |
| C[C@H]1CN([C@@H](C)CO)C(=O)c2cc(NC(=O)Cn3cnnn3)ccc2O[C@H]1CN(C)Cc1ccc(Cl)c(Cl)c1 | inactive |
| O=C1O[C@H](c2ccccc2)[C@H](c2ccccc2)N2[C@H]1[C@@H](C(=O)O)[C@]1(C(=O)Nc3ccc(Cl)cc31)[C@H]2c1ccc(F)cc1 | active |
| COc1cccc(NC(=O)N[C@@H]2C=C[C@H](CC(=O)N3CCOCC3)O[C@H]2CO)c1 | inactive |
| C[C@H]1CN([C@@H](C)CO)C(=O)c2cccc(NC(=O)Nc3ccccc3)c2O[C@@H]1CN(C)C(=O)Nc1ccc(C(F)(F)F)cc1 | inactive |
| Cc1c(-c2c(-c3ccc(F)o3)sc3ncnc(O[C@H](Cc4ccccc4OCc4ccnn4CC(F)(F)F)C(=O)O)c23)ccc(OCCN2CCN(C)CC2)c1Cl | active |
| C[C@@H]1CN([C@@H](C)CO)C(=O)c2ccccc2-c2ccccc2CO[C@H]1CN(C)Cc1ccccc1C(F)(F)F | active |
| C[C@@H]1CCCCO[C@@H](CN(C)S(=O)(=O)c2cn(C)cn2)[C@@H](C)CN([C@@H](C)CO)C(=O)c2cc(NC(=O)CCCN(C)C)ccc2O1 | inactive |
| COc1ccc(NC(=O)Nc2ccc3c(c2)C(=O)N([C@H](C)CO)C[C@H](C)[C@H](CN(C)C(=O)NC(C)C)OCCCC[C@H](C)O3)cc1 | inactive |
| Cn1cnc(S(=O)(=O)N2CC[C@H]3NC(=O)C[C@H]32)c1 | inactive |
| COc1cccc(-c2cn(CC[C@H]3CC[C@H](NC(=O)CN(C)C)[C@@H](CO)O3)nn2)c1 | inactive |
| C[C@@H]1CN([C@H](C)CO)C(=O)c2cc(NC(=O)CCN3CCOCC3)ccc2O[C@H]1CN(C)C(=O)Nc1ccc2c(c1)OCO2 | inactive |
| COc1ccc(CN(C)C[C@H]2OCCCC[C@@H](C)Oc3ccc(NC(=O)Nc4ccccc4)cc3C(=O)N([C@@H](C)CO)C[C@@H]2C)cc1 | inactive |
